# Vaccinia Venus = inhibitors of vaccinia virus (Venus reporter); Potency, µM (series often up to 36.5 µM), for the others: at the top dose activity change, negative = inhibition, most hits filed as inhibitors; hit rate 0.46% among 330,000; Vaccinia virus Venus reporter expression, fluorescence; AID 720580; calls by dose curve; tested in A549 cells; further: nearly all actives have a fitted effect of over 30% in size
# FMDV antiviral = antivirals against foot and mouth disease virus; FMDV antiviral cell-based qHTS; Potency, µM (titrated, usually from 57.9 µM), for inactives: at the top dose activity change, negative = inhibition, actives largely listed as inhibitors; hit rate 1.2% among 410,000; AID 1159524; calls by dose curve; tested in HEK293T cells; further: read-out not given here; nearly all actives have a fitted effect of over 45% in size
# LASV entry inh = blocks Lassa virus binding to or entry into cells; Lassa virus pseudotype entry inhibition, cell reporter; AID 540256; Potency, µM (highest dose often 37.9 µM), for the others: at the top dose activity change, negative = inhibition, hits mostly inhibitors; hit rate 1.2% among 300,000; calls by dose curve; tested in HEK293 cells; further: nearly all actives have a fitted effect of over 50% in size
# MARV entry inh = inhibitors of Marburg virus binding or cell entry | Marburg virus pseudotyped entry inhibition, cell reporter | Potency, µM (doses to about 37.8 µM), without a hit: at the top dose activity change, negative = inhibition, usual class: inhibitors | hit rate 1.8% among 300,000; calls by dose curve; tested in HEK293 cells
# VACV mCherry inh = vaccinia inhibition (mCherry reporter); hit rate 0.63% among 310,000; Vaccinia virus mCherry reporter infection, fluorescence; Potency, µM (titrated, usually from 36.5 µM), without a hit: at the top dose activity change, negative = inhibition, usual class: inhibitors; calls by dose curve; tested in A549 cells; further: nearly all actives have a fitted effect of over 35% in size
# * = called active by the depositor; i = inactive; ? = inconclusive; · = no result given; ! = a repeat was not active; [ ] = dose if it differs, or a comment. Most compounds without a hit are left out; they make up all but 3.2% or so of the library. On the % scale 0 is the no-effect control and ±100 the full control effect; potency means the concentration at half of the fitted maximal effect.
SMILES,Vaccinia Venus,FMDV antiviral,LASV entry inh,MARV entry inh,VACV mCherry inh
Nc1ncnc2c1nc(Cl)n2[C@@H]1O[C@H](CO)[C@@H](O)[C@@H]1O,13µM*,·,·,·,?
CC(C)CCNC(=S)Nc1ccc(Br)cc1,?,-16%,?,?,-13%
COc1cc2c(cc1NC(=O)CSc1ccccc1)oc1ccccc12,·,73%,1%,3%,·
Cn1c(/C=N/Nc2nc3ccccc3[nH]2)nc2ccccc21,-11%,-23%,?,?,?
CCCN1C(=O)/C(=C/c2ccncc2)SC1=S,-5%,0%,0%,17%,-13%
Cc1ccc(S(=O)(=O)CC(=O)Nc2nc(C(C)(C)C)cs2)cc1,-7%,-23%,3.7µM*,2%,-13%
Oc1cccc(Nc2c3ccccc3nc3ccccc23)c1,10µM*,?,·,·,?
COc1cccc(CNC(=O)c2c(OC)cc(=O)n3c2CCN(C(=O)C2CC24CCCCC4)CC3)c1 (configuration not stated),-1%,-7%,·,·,0%
N=c1cc(C2(O)CCCCC2)n2c(nc3ccccc32)s1,·,-23%,10µM*,5.8µM*,·
Cc1ccc(/C=C2\C(=O)NC(=O)N(CCc3ccc(F)cc3)C2=O)s1,0%,-27%,2%,11%,-7%
Cc1ccc(/C=N/Nc2nncn2N)cc1,10µM*,13%,?,?,10µM*
COc1cccc(-c2cc(C(F)(F)F)n3nc(C)c(-c4ccccc4)c3n2)c1,-1%,-7%,-1%[46.1 µM],4%[46.1 µM],-6%
CCCCC(CC)CO (configuration not stated),-4%,-19%,·,·,-5%
O=Cc1[nH]c2ccccc2c1N(C(=O)CCl)c1ccc([N+](=O)[O-])cc1,-4%,-19%,?,?,-25%
FC(F)(F)c1nc2nc(Cl)c(Cl)nc2n1CCCN1CCOCC1,-12%,-27%,·,·,-19%
Cc1ccc(-c2ccc(CN3C(C(C)C)C(=O)N(Cc4cn(CC5CCCCC5)nn4)CCS3(=O)=O)cc2)cc1 (configuration not stated),?,-22%,?,·,-10%
CCC(C)(C)c1ccc(Oc2ccc(N)cc2)cc1,?,1.1µM*,?,4µM*,-18%
Cc1nc(-c2coc3c(O)c(O)ccc3c2=O)cs1,·,26%,·,·,·
COc1ccc(C(=O)Nc2ccc3nc(SCC(=O)N(C)c4ccccc4)sc3c2)cc1,?,35µM*,?,?,-18%
COC(=O)c1ccc(C(=O)OC)c(NC(=O)CN(c2ccccc2)S(=O)(=O)N(C)C)c1,-13%,2%,10µM*!,?,-5%
COc1ccc(N=C2NC(=O)/C(=C/C=C/c3ccccc3)S2)cc1,-12%,-1%,1µM*,-9%,-17%
C/C=C/c1ccc(OCCCCN2C(=O)NC(C)(C)C2=O)c(OC)c1,-27%,-13%,18µM*,?,-4%
COc1ccc(NC(=O)c2oc3ccc(S(=O)(=O)N4CCC5(CC4)OCCO5)cc3c2C)cc1,·,13µM*,?,21µM*!,·
Cc1ccccc1C(=O)N1CCC2CC1c1cc(Cl)ccc12 (configuration not stated),-15%,-5%,·,·,i
Cc1ccc(NC(=O)c2ccc(-c3nn(C)c(=O)c4ccccc34)cc2)cc1,·,?,-12%,-23%,·
SMILES,Vaccinia Venus,FMDV antiviral,LASV entry inh,MARV entry inh,VACV mCherry inh
CCOc1ccc(NS(=O)(=O)c2cccc(C(=O)N3CCN(C/C=C/c4ccccc4)CC3)c2)cc1,?,28µM*,?,?,i
C=COC[C@H]1CN2[C@@H](CC[C@@H](C)[C@@H]2c2ccc(Br)cc2)C(=O)O1,·,·,·,-1%[14.2 µM],·
CCC(=O)OCCNc1cc(Sc2nc3ccccc3[nH]2)c2nonc2c1[N+](=O)[O-],?,?,?,?,-8%
Cc1ccc(CSc2nc3cccnc3n2Cc2ccc(C(=O)NC3CCCCC3)cc2)cc1,11µM*,23%,4%[46.1 µM],·,?
Cc1cc(C)c(Nc2cc(S(=O)(=O)O)c(N)c3c2C(=O)c2ccccc2C3=O)c(C)c1,?,8.9µM*,-23%,-21%,-25%
Cc1ccc(C)c(-n2nnnc2Sc2nnnn2-c2ccccc2)c1,·,16µM*,?,15µM*,·
NC(=O)CC(NC(=O)Cc1ccc(Br)cc1)c1ccc(N2CCC(Cc3ccccc3)CC2)c([N+](=O)[O-])c1 (configuration not stated),11µM*,?,·,·,?
O=C(C=Cc1cccnc1)c1ccccc1,-6%,32µM*,?,13µM*,-15%
O=C(O)c1cc2c([nH]c1=O)CCCC2,-10%,-16%,2%,1%[46.1 µM],-7%
CC(C)CCn1c(Oc2ccccc2F)nc2c1c(=O)n(C)c(=O)n2C,-12%,?,-22%[46.1 µM],·,-18%
CSc1cccc(NC(=S)N2CCCN(Cc3cccc(Cl)c3)C2)c1,-17%,-4%,?,4.5µM*,-7%
Cc1ccc(S(=O)(=O)Nc2ccc3c(c2)CCCN3C(=O)c2cccs2)cc1,-23%,-17%,?,·,-21%
COc1ccc(C[C@H]2CN3C(=NC[C@@H]3Cc3ccccc3)N2CCNC(=O)c2ccc(C)c(Br)c2)cc1,13µM*,?,·,·,?
Cc1ccccc1NC(=O)OCc1cccnc1Oc1ccc(Cl)cc1,5%,-20%,5%,-26%[46.1 µM],4%
O=c1cc(N2CCOCC2)oc2c(-c3ccccc3)cccc12,?,-23%,-18%,0.32µM*!,-23%
COc1cc(/C=C(/C(=O)c2cccs2)c2nc3ccccc3[nH]2)cc(OC)c1O,·,14µM*,?,-85%,·
Cc1ccc(CCNC(=O)C2CCN(S(=O)(=O)c3ccc4c(c3)NC(=O)C(C)S4)CC2)cc1 (configuration not stated),-27%,32µM*,?,?,i
O=C(Nc1ccc(Cl)c(C(F)(F)F)c1)NC1CC2CCCC(C1)N2Cc1ccccc1 (configuration not stated),?,?,?,8.9µM*,?
O=C(N/N=C/c1ccccn1)c1cccc([N+](=O)[O-])c1,-10%,-2%,-20%,?,-6%
O=S1(=O)C=C(Sc2nc3ccccc3s2)c2ccccc21,?,5µM*,?,3.7µM*,14µM*
